This note sets out measurements from the supplement of paper PMC10723795.

± gives the standard deviation of the averaged measurements.

One experiment deals with DLD1. As to the kind of experiment: nucleolar normality score relative to DMSO (fraction of DMSO control); RPE1 is a non-cancer human cell line; higher = more normal nucleoli (less nucleolar stress). The protocol: (§1)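 Selected screen hits were validated in hTERT lines (BJ5TA, CHON-002, RPE1) and cancer lines (DLD1, HCT116). Cells were immunostained for nucleolin and UBF and the nucleolar normality score was measured per field of view, with 4 fields per drug. Scores are normalized to each cell line's own DMSO control. Dose and time are not stated for this panel.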

The subject of another experiment is HCT116. Described as above. The procedure: as §1

On to `CC[C@@]1(O)C(=O)OCc2c1cc1n(c2=O)Cc2cc3ccccc3nc2-1` [Camptothecin], for which the figures for the nucleolar normality score in the experiment with DLD1 and with HCT116 were 0.402 ± 0.049 and 0.407 ± 0.015, respectively.
